Reference: PubChem BioAssay (Tox21)
Where “and” joins values, the source holds several entries; their conditions need not be identical. Identical values can stand only once. Records with an inconclusive call do not appear. Where a call stands in place of a potency, no number is given. A structure can be active in one record and inactive in another. Calls of active or inactive are those of the source. Unless noted, calls come from the whole dose curve; as a rule, active = well fitted curve in the direction sought with a large enough effect in the repeat runs; inconclusive = weak or mixed curves; inactive = no such curve, though single readings can be large; an effect the other way counts as inactive or inconclusive.

Test system: not listed separately
Assay: qHTS assay to identify small molecule antagonists of the androgen receptor (AR) signaling pathway using the MDA cell line in the presence of 0.5 nM R1881 - cell viability counter screen (AID 1259242); note: nearly all actives have a fitted effect of over 45% in size
Settings: MDA-kb2 viability, CellTiter-Fluor protease fluorescence, 16 h; series mostly up to 92.4 µM
Summary of the method: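 qHTS format. MDA-kb2 (MMTV-luc, AR/GR responsive) + cpd + 0.5 nM R1881 final, 16 hr 37C/0% CO2 → CellTiter-Fluor 30 min → fluorescence intensity.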

SMILES | Potency
CC(=O)Oc1ccccc1C(=O)O | inactive
COc1ccccc1O | inactive
COCCOCCOC | inactive
COCC(C)N (stereo not drawn) | inactive
NCCNc1cccc2ccccc12 | inactive
C/C=C/c1ccc(O)c(OC)c1 | inactive
Cc1cccc(Nc2cc(Cl)nc(SCC(=O)O)n2)c1C | inactive
CCCCCCCCCCCCCC(=O)OC(C)C | inactive
COc1cc(C=O)ccc1O | inactive
COc1ccc(C(=O)c2ccccc2)c(O)c1 | inactive
C1CNCCN1 | inactive
COc1cc(O)c(C(=O)c2ccccc2)cc1S(=O)(=O)O | inactive
COc1ccc(O)cc1 | inactive
CC(O)COc1ccccc1 (stereo not drawn) | inactive
NC(N)=NC(N)=NCCc1ccccc1 | inactive
CC1=NN(c2ccccc2)C(=O)C1 | inactive
O=c1c(-c2ccc(O)cc2)coc2cc(O)cc(O)c12 | inactive
NC(=O)N1c2ccccc2C=Cc2ccccc21 | inactive
Cc1cccc(C)c1O | inactive
NC(=O)N/N=C/c1ccc([N+](=O)[O-])o1 | inactive
C[C@]12CC[C@@H]3c4ccc(O)cc4C[C@@H](CCCCCCCCCS(=O)CCCC(F)(F)C(F)(F)F)[C@H]3[C@@H]1CC[C@@H]2O (stereo partly drawn) | inactive
CC(=O)c1ccc(S(=O)(=O)NC(=O)NC2CCCCC2)cc1 | inactive
CN(C)Cc1cc(CN(C)C)c(O)c(CN(C)C)c1 | inactive
Cc1ccc(O)c(-n2nc3ccccc3n2)c1 | inactive
COC(=O)c1ccc(O)cc1 | inactive
c1ccc2[nH]c(-c3cscn3)nc2c1 | inactive
O=C1OC(c2ccc(O)cc2)(c2ccc(O)cc2)c2ccccc21 | inactive
OCCCc1ccccc1 | inactive
NC(=O)OCC(COC(N)=O)c1ccccc1 | inactive
COc1cc2c(c(OC)c1OC)-c1ccc(OC)c(=O)cc1[C@@H](NC(C)=O)CC2 | inactive

Target: Androgen receptor (Homo sapiens) (UniProt P10275)
Sequence (P10275 whole entry, looked up): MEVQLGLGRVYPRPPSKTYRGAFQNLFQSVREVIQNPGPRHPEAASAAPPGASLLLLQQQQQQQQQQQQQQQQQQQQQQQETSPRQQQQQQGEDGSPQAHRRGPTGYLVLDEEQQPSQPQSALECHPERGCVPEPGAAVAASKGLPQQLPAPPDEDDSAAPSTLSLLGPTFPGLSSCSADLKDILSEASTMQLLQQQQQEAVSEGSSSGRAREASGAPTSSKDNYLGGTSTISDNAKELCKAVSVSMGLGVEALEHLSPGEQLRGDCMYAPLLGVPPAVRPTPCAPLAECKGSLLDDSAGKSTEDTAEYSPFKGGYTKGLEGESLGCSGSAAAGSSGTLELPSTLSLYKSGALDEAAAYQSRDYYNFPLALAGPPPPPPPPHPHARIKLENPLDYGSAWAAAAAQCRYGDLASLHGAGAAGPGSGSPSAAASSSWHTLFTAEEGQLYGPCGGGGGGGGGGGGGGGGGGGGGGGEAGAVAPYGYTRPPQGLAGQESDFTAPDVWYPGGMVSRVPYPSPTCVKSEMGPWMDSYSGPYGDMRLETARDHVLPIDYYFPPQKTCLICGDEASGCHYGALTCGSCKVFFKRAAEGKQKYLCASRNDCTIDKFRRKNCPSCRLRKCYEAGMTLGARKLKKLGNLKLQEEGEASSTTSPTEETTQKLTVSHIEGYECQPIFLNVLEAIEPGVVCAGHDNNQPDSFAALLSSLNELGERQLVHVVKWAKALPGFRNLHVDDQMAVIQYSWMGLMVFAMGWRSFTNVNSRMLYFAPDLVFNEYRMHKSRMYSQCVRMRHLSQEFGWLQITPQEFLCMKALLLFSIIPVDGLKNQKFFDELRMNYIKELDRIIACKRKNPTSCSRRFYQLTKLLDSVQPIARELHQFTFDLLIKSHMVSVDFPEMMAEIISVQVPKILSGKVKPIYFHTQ
Assay: qHTS assay to identify small molecule antagonists of the androgen receptor (AR) signaling pathway using the MDA cell line in the presence of 0.5 nM R1881 (AID 1259243); note: nearly all actives have a fitted effect of over 50% in size; note: potency is the fitted concentration of half-maximal effect
Settings: MDA-kb2 MMTV-luciferase, R1881 0.5 nM, 16 h; series mostly up to 92.4 µM
Summary of the method: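 Antagonist mode quantitative HTS in MDA-kb2 MMTV-luciferase cells, agonist R1881 at 0.5 nM final, 16 hr exposure at 37C and 0% CO2, luminescent detection.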

SMILES | Potency
CC(=O)Oc1ccccc1C(=O)O | inactive
COCCOCCOC | inactive
COCC(C)N (stereo not drawn) | inactive
NCCNc1cccc2ccccc12 | 68.5 µM (active) and inactive
Cc1cccc(Nc2cc(Cl)nc(SCC(=O)O)n2)c1C | inactive
CCCCCCCCCCCCCC(=O)OC(C)C | inactive
COc1cc(C=O)ccc1O | inactive
COc1ccc(C(=O)c2ccccc2)c(O)c1 | 15.1 µM (active) and 27.3 µM (active) and 21.1 µM (active)
COc1cc(O)c(C(=O)c2ccccc2)cc1S(=O)(=O)O | inactive
COc1ccc(O)cc1 | inactive
CC(O)COc1ccccc1 (stereo not drawn) | inactive
O=c1c(-c2ccc(O)cc2)coc2cc(O)cc(O)c12 | inactive
Cc1cccc(C)c1O | inactive
C[C@]12CC[C@@H]3c4ccc(O)cc4C[C@@H](CCCCCCCCCS(=O)CCCC(F)(F)C(F)(F)F)[C@H]3[C@@H]1CC[C@@H]2O (stereo partly drawn) | 8.41 µM (active)
CC(=O)c1ccc(S(=O)(=O)NC(=O)NC2CCCCC2)cc1 | inactive
CN(C)Cc1cc(CN(C)C)c(O)c(CN(C)C)c1 | inactive
c1ccc2[nH]c(-c3cscn3)nc2c1 | inactive
O=C1OC(c2ccc(O)cc2)(c2ccc(O)cc2)c2ccccc21 | 48.6 µM (active) and inactive
NC(=O)OCC(COC(N)=O)c1ccccc1 | inactive
COc1cc2c(c(OC)c1OC)-c1ccc(OC)c(=O)cc1[C@@H](NC(C)=O)CC2 | inactive

Target: Estrogen receptor (Homo sapiens) (UniProt P03372)
Sequence (P03372 whole entry, looked up): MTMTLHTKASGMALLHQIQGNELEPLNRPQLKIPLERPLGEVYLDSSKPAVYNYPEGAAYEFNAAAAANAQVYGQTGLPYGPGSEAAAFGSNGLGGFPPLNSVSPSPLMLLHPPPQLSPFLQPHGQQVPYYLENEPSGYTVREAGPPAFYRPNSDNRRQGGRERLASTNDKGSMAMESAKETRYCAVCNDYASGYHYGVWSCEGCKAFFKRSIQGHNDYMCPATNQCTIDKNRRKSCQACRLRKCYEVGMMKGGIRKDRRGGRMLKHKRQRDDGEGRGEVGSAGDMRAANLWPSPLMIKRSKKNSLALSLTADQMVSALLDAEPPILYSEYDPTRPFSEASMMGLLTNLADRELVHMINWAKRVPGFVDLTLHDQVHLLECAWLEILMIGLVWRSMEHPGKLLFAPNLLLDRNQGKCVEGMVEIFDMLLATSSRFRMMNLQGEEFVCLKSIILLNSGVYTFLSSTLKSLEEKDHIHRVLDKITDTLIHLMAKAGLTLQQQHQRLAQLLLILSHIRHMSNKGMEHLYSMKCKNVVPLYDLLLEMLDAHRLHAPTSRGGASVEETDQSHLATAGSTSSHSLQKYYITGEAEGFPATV
Assay: qHTS assay to identify small molecule antagonists of the estrogen receptor alpha (ER-alpha) signaling pathway using the BG1 cell line in the presence of 0.1 nM 17-beta-estradiol (AID 1259244); note: nearly all actives have a fitted effect of over 50% in size; note: potency is the fitted concentration of half-maximal effect
Settings: VM7Luc4E2 (BG1) ERE-luciferase, antagonist mode, 0.1 nM E2, 22 h; series mostly up to 92.4 µM
Summary of the method: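 Reporter is a stably transfected luciferase under four estrogen responsive elements in VM7Luc4E2 cells expressing native full-length ER-alpha; inhibition of 0.1 nM (final) 17beta-estradiol-driven signal over 22 h is read by luminescence.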

SMILES | Potency
CC(=O)Oc1ccccc1C(=O)O | inactive
COc1ccccc1O | inactive
COCCOCCOC | inactive
COCC(C)N (stereo not drawn) | inactive
C/C=C/c1ccc(O)c(OC)c1 | inactive
Cc1cccc(Nc2cc(Cl)nc(SCC(=O)O)n2)c1C | inactive
CCCCCCCCCCCCCC(=O)OC(C)C | inactive
COc1cc(C=O)ccc1O | inactive
COc1ccc(C(=O)c2ccccc2)c(O)c1 | inactive
C1CNCCN1 | inactive
COc1cc(O)c(C(=O)c2ccccc2)cc1S(=O)(=O)O | inactive
NC(N)=NC(N)=NCCc1ccccc1 | 7.65 µM (active) and 5.45 µM (active) and 7.5 µM (active)
CC1=NN(c2ccccc2)C(=O)C1 | inactive
NC(=O)N1c2ccccc2C=Cc2ccccc21 | inactive
Cc1cccc(C)c1O | inactive
NC(=O)N/N=C/c1ccc([N+](=O)[O-])o1 | inactive and 64.8 µM (active)
CC(=O)c1ccc(S(=O)(=O)NC(=O)NC2CCCCC2)cc1 | inactive
CN(C)Cc1cc(CN(C)C)c(O)c(CN(C)C)c1 | inactive
Cc1ccc(O)c(-n2nc3ccccc3n2)c1 | inactive
COC(=O)c1ccc(O)cc1 | inactive
c1ccc2[nH]c(-c3cscn3)nc2c1 | inactive
OCCCc1ccccc1 | inactive
NC(=O)OCC(COC(N)=O)c1ccccc1 | inactive
COc1cc2c(c(OC)c1OC)-c1ccc(OC)c(=O)cc1[C@@H](NC(C)=O)CC2 | 27 µM (active)

Test system: not listed separately
Assay: qHTS assay to identify small molecule phospholipidosis (PLD) inducers (AID 1259344; active = well fitted curve in the direction sought with a large enough effect; an effect the other way counts as inactive or inconclusive; note: potency is the fitted concentration of half-maximal effect)
Settings: HepG2 phospholipidosis, LipidTOX Red imaging, 24 h; series mostly up to 38.3 µM
Summary of the method: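 Read-out is LipidTOX Red fluorescence (ex 595/em 615) imaged in HepG2 cells after 24 h compound exposure at 37 C, with Hoechst nuclear counterstain (ex 352/em 461) allowing per-cell normalisation.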

SMILES | Potency
CC(=O)Oc1ccccc1C(=O)O | inactive
COc1ccccc1O | inactive
C/C=C/c1ccc(O)c(OC)c1 | inactive
Cc1cccc(Nc2cc(Cl)nc(SCC(=O)O)n2)c1C | inactive
CCCCCCCCCCCCCC(=O)OC(C)C | inactive
COc1cc(C=O)ccc1O | inactive
COc1ccc(C(=O)c2ccccc2)c(O)c1 | inactive
C1CNCCN1 | inactive
COc1cc(O)c(C(=O)c2ccccc2)cc1S(=O)(=O)O | inactive
COc1ccc(O)cc1 | inactive
CC(O)COc1ccccc1 (stereo not drawn) | inactive
NC(N)=NC(N)=NCCc1ccccc1 | inactive
CC1=NN(c2ccccc2)C(=O)C1 | inactive
O=c1c(-c2ccc(O)cc2)coc2cc(O)cc(O)c12 | inactive
NC(=O)N1c2ccccc2C=Cc2ccccc21 | inactive
NC(=O)N/N=C/c1ccc([N+](=O)[O-])o1 | inactive
CC(=O)c1ccc(S(=O)(=O)NC(=O)NC2CCCCC2)cc1 | inactive
Cc1ccc(O)c(-n2nc3ccccc3n2)c1 | inactive
COC(=O)c1ccc(O)cc1 | inactive
c1ccc2[nH]c(-c3cscn3)nc2c1 | inactive
O=C1OC(c2ccc(O)cc2)(c2ccc(O)cc2)c2ccccc21 | inactive
OCCCc1ccccc1 | inactive
NC(=O)OCC(COC(N)=O)c1ccccc1 | inactive
COc1cc2c(c(OC)c1OC)-c1ccc(OC)c(=O)cc1[C@@H](NC(C)=O)CC2 | 0.708 µM (active)
